Screening data deposited in PubChem BioAssay by National Center for Advancing Translational Sciences (NCATS).
TDP1 cell noCPT – qHTS for Inhibitors of human tyrosyl-DNA phosphodiesterase 1 (TDP1): qHTS in cells in absence of CPT. DT40 Tdp1-/- hTDP1 cells, no CPT, ATP luminescence, 48 h. Potency, µM (series often up to 46.2 µM), usual class: inhibitors. hit rate 15% among 420,000. AID 686978, 2013; further: nearly all actives have a fitted effect of over 55% in size
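Cells were dispensed at 400 per well, compounds added by pin tool, plates incubated ≥48 hr at 37 °C, then CellTiter-Glo added for 30 min at room temperature before luminescence reading. Line: DT40 Tdp1-/- complemented with hTDP1; camptothecin omitted.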
HT1080 IDH1KD tx – kills HT-1080 cells with IDH1 knockdown | hit rate 2% among 360,000 | HT-1080 IDH1 knockdown viability, ATP luminescence, 48 h | Potency, µM (series often up to 46.1 µM), hits mostly cytotoxic
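In this qHTS, HT-1080 cells depleted of IDH1 are exposed for 48 h at 37 °C to compound titrations. Toxicity is scored from CellTiter-Glo luminescence, with DMSO as full viability and medium alone as none.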
IL1B secr inh – inhibitors of inflammasome signaling (IL-1 beta secretion) | THP-1 LPS/ATP IL-1B secretion, AlphaLISA, 16 h; stronger effect = lower value | activity change, % at 57.5 µM | hit rate 4.7% among 360,000; in the data active means activity change below about -50%; inconclusive means mostly about -30% to -49%
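Secreted IL-1B measured by AlphaLISA bead assay after 16 h compound exposure of THP-1 cells; compounds (final up to 57.5 uM) added 1 h before LPS (250 ng/mL) and ATP (1.25 mM) stimulation; lower signal means less secretion.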
DT40 TDP1 CPT – growth inhibition of DT40 Tdp1-/-;hTDP1 cells with camptothecin (screen for TDP1 inhibitors); chicken DT40 Tdp1-/-;hTDP1 cells + 20 nM CPT, ATP luminescence, 48 h; Potency, µM (highest dose often 46.2 µM), most hits filed as inhibitors; hit rate 12% among 420,000; further: nearly all actives have a fitted effect of over 55% in size
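Cell growth measured by CellTiter-Glo luminescence after a minimum 48 h, 37 C compound exposure with 20 nM CPT in Tdp1-knockout DT40 cells stably expressing hTDP1, seeded 400/well; qHTS titration format.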
HT1080-NT tox – kills 2HG-producing HT-1080-NT fibrosarcoma cells. HT-1080-NT fibrosarcoma viability, CellTiter-Glo ATP luminescence, 48 h. Potency, µM (doses to about 46.1 µM), most hits filed as cytotoxic. hit rate 1.6% among 360,000;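 further: NT is the 2HG producing partner of a matched IDH1 knockdown line; nearly all actives have a fitted effect of over 55% in size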
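HT-1080-NT; 750 cells/well; 5% FBS RPMI; 48 h compound, 37 degrees C; CellTiter-Glo luminescence; curve fitting and curve-class assignment.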
Each line names hits and unclear results; the compound was inactive in the other large screens. Hits are enriched below; roughly 19% of the tested compounds scored in any of these assays. Unless noted, the call rests on the fitted dose curve; in most records, active means well fitted curve in the direction sought with a large enough effect; inconclusive means small, poorly fitted or top-dose-only effect, or another doubt; inactive means no such curve, though single readings can be large; an effect the other way counts as inactive or inconclusive.

CCCN1CCN(C(=O)c2ccc3[nH]c(C)c(C)c3c2)CC1	none
COc1ccc(NC(=O)C2(C)CCN2Cc2ccccc2OC(F)F)cc1OC (stereo not given)	TDP1 cell noCPT 12µM, DT40 TDP1 CPT inconclusive
Cc1cccc(OCc2n[nH]c(=S)n2-c2ccccc2)c1	none
O=C(Nc1ccc(Nc2ccccc2)cc1)c1c(F)c(F)c(F)c(F)c1F	TDP1 cell noCPT 6.5µM, HT1080 IDH1KD tx inconclusive, IL1B secr inh -68, DT40 TDP1 CPT 6.5µM
CC(=O)Nc1ccc(NC(=O)[C@@H](NC(=O)N2C[C@H]3C[C@@H](C2)c2cccc(=O)n2C3)C(C)C)cc1	none
CC1(C(=O)Nc2ccc(Cl)c(Cl)c2)CCN1Cc1ccccc1OC(F)F (stereo not given)	TDP1 cell noCPT 12µM, IL1B secr inh inconclusive, DT40 TDP1 CPT 16µM
O=C(/C=C/c1cccs1)c1ccc(NC(=O)c2ccccc2F)cc1	TDP1 cell noCPT 12µM
COc1ccc2cc(C3CC(c4ccco4)=NN3S(=O)(=O)c3ccccc3)c(Cl)nc2c1 (stereo not given)	TDP1 cell noCPT 15µM, IL1B secr inh inconclusive, DT40 TDP1 CPT inconclusive
O=C(C/C=N\OCc1ccc(Cl)cc1Cl)Nc1ccccc1	none
COc1ccc(S(=O)(=O)N2CCCCC2)cc1NC(=O)C1CC1	none
CC(=O)OC(C)OC(=O)C(C)c1ccc(-c2ccccc2)c(F)c1 (stereo not given)	none (no result: HT1080 IDH1KD tx, IL1B secr inh, HT1080-NT tox)
O=C(CCNC(=O)c1ccc(Br)cc1)NNC(=O)c1ccccc1O	TDP1 cell noCPT 23µM, HT1080 IDH1KD tx inconclusive, DT40 TDP1 CPT inconclusive
O=C(NNC(=O)c1ccccc1O)c1ccc(Cl)cc1	TDP1 cell noCPT 16µM, HT1080 IDH1KD tx inconclusive, DT40 TDP1 CPT 18µM, HT1080-NT tox inconclusive
Cc1c(C(=O)N/N=C/c2ccc(N(C)C)cc2)[nH]c2ccc(Cl)cc12	TDP1 cell noCPT 5.8µM, HT1080 IDH1KD tx inconclusive, DT40 TDP1 CPT 5.8µM, HT1080-NT tox 5.8µM
COc1cccc(NC(=O)CCC2CCN(C(=O)c3c(C)noc3C)CC2)c1	TDP1 cell noCPT inconclusive, DT40 TDP1 CPT inconclusive
COc1ccc(/C=C/C(=O)OCC(=O)NCC2CCCO2)cc1 (stereo not given)	none
CCOc1ccc(-c2nc(CSCC(=O)N3CCN(c4ccc(F)cc4)CC3)c(C)o2)cc1	none (no result: HT1080 IDH1KD tx, IL1B secr inh, HT1080-NT tox)
O=c1[nH]c(CSc2ncnc3sc(-c4ccccc4)cc23)nc2ccccc12	TDP1 cell noCPT 13µM, DT40 TDP1 CPT 16µM
CCCn1c(C)cc(/C=C(\C#N)C(=O)OCC(=O)NC(=O)NCC)c1C	none
CCN1/C(=C/c2ccc3cc(C)ccc3[n+]2CC)Sc2ccccc21	TDP1 cell noCPT 0.058µM, HT1080 IDH1KD tx 12µM, IL1B secr inh -100, DT40 TDP1 CPT 0.065µM, HT1080-NT tox 5.8µM
CN(CC(=O)Nc1ccc(N2CCOCC2)cc1)CC(=O)Nc1ccc(Cl)cc1[N+](=O)[O-]	TDP1 cell noCPT 26µM, DT40 TDP1 CPT inconclusive
COc1ccc(N2CCN(CCCNC(=O)CCC(=O)N3CCOc4ccc(Cl)cc43)CC2)cc1	TDP1 cell noCPT inconclusive, HT1080 IDH1KD tx inconclusive, DT40 TDP1 CPT inconclusive, HT1080-NT tox inconclusive
N#Cc1ccc(C(=O)Nc2ccc(Cl)c(-c3nc4cc(Cl)ccc4o3)c2)c(F)c1	TDP1 cell noCPT 18µM, DT40 TDP1 CPT 23µM (no result: HT1080 IDH1KD tx, IL1B secr inh, HT1080-NT tox)
O=C(Nc1ccccc1)c1ccccc1N=Cc1cccc(O)c1	TDP1 cell noCPT inconclusive
O=C(OCCc1ccccc1)c1cc(O)c(O)c(O)c1	TDP1 cell noCPT 23µM, DT40 TDP1 CPT 18µM
Cc1ccc(NC(=O)c2ccccc2OCc2ccc([N+](=O)[O-])cc2)nc1	none
CC(C)Cc1csc(NC(=O)c2ccc(Br)cc2)c1C(=O)O	none
CCCOc1ccc(N2C(=O)CC(NCC#N)C2=O)cc1 (stereo not given)	none
COc1cc(F)c(C2=CC(=O)C[C@H](c3ccc4c(c3)OCO4)C2)cc1F	none
COc1ccc(C(=O)N2N=C(c3cccs3)CC2c2ccccc2O)cc1 (stereo not given)	TDP1 cell noCPT 13µM, HT1080 IDH1KD tx inconclusive, HT1080-NT tox inconclusive
COc1cc(NC(=O)c2ccccc2)c(OC)cc1NC(=O)Cc1ccc(C)cc1	none
CCOc1cc(CNCCSc2nnnn2C)ccc1OCc1ccc(Cl)cc1Cl	TDP1 cell noCPT 26µM, DT40 TDP1 CPT 26µM (no result: HT1080 IDH1KD tx, IL1B secr inh, HT1080-NT tox)
COc1ccc2nc(NC(=O)c3ccc(S(=O)(=O)N4CCCC(C)C4)cc3)sc2c1 (stereo not given)	TDP1 cell noCPT 11.6µM, DT40 TDP1 CPT 16.4µM (no result: HT1080 IDH1KD tx, IL1B secr inh, HT1080-NT tox)
CC1(OC(=O)CCc2ccccc2)C(=O)C=C2C=C(c3ccc(C#N)cc3)N(C3CCCCC3)C=C2C1=O (stereo not given)	TDP1 cell noCPT inconclusive, DT40 TDP1 CPT 26µM
Cc1ccccc1CN1CC2=C(CCN(Cc3ccccc3)C2=O)N2CCN=C12	TDP1 cell noCPT 1.3µM, HT1080 IDH1KD tx inconclusive, DT40 TDP1 CPT 0.58µM, HT1080-NT tox inconclusive
Cc1ccc(NC(=O)/C=C/c2ccco2)cc1S(=O)(=O)N1CCCCCC1	TDP1 cell noCPT 9.2µM, DT40 TDP1 CPT 21µM
Cc1c(CN2CCN(CC(C)(C)C)C(CCO)C2)[nH]c2ccccc12 (stereo not given)	TDP1 cell noCPT inconclusive
CC(C)OCCCn1c(=O)c2ccccc2n2c(CCC(=O)NC3CCN(Cc4ccccc4)CC3)nnc12	IL1B secr inh -51, DT40 TDP1 CPT inconclusive
CC1(C(=O)NS(=O)(=O)c2cccc(OC(F)F)c2)CCN1C(=O)C1CCCCC1 (stereo not given)	none
Cc1sc2nc(CN3CCCC3)nc(N3CCN(C(=O)c4ccco4)CC3)c2c1C	IL1B secr inh inconclusive
CCN(CC)S(=O)(=O)c1ccc(C(=O)Nc2nnc(-c3ccco3)o2)cc1	TDP1 cell noCPT 23.1µM, HT1080 IDH1KD tx inconclusive, DT40 TDP1 CPT inconclusive
Cc1ccc(NC(=O)C2(C)CCN2Cc2ccccc2OC(F)F)cc1 (stereo not given)	TDP1 cell noCPT inconclusive, HT1080 IDH1KD tx inconclusive, DT40 TDP1 CPT inconclusive, HT1080-NT tox inconclusive
CC(CCc1ccccc1)NC(=O)C1CCN(S(=O)(=O)c2ccc(F)cc2)CC1 (stereo not given)	IL1B secr inh -63
O=C(NCc1ccc(F)cc1)C1CCCN(S(=O)(=O)c2ccc(Br)s2)C1 (stereo not given)	TDP1 cell noCPT inconclusive, IL1B secr inh -53, DT40 TDP1 CPT inconclusive
CNC(=O)c1sc2ncccc2c1-n1cccc1	TDP1 cell noCPT inconclusive (no result: HT1080 IDH1KD tx, IL1B secr inh, HT1080-NT tox)
